Where “and” joins values, the source holds several entries; their conditions need not be identical. Equal values may be shown once. Records with an inconclusive call do not appear. Calls of active or inactive are those of the source. How the source made its calls, unless noted: active means hit-call score of the fitted dose curve at least 0.9, where 1 is the maximum; inconclusive means response in the unintended direction; inactive means score below 0.9.

Here are results for eight compounds from PubChem BioAssay (EPA / NIEHS).

Assay [1] concerns the target Cytochrome P450 3A4 (Homo sapiens) (UniProt P08684). Briefly: NVS_ADME_hCYP3A4: NovaScreen (NVS) CYP450-related Enzyme Activity (ADME) Assay for human CYP3A4 (AID 2283110). The method, boiled down: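 Cell-free assay using insect-cell-expressed human CYP3A4 with a fluorogenic substrate; fluorescence intensity was read 0.33 hour after dosing. Loss of signal relative to acetonitrile vehicle indicated inhibition. Primary single-concentration screen at 10 uM, in duplicate, then concentration series.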

Assay [2] has as its target Cytochrome P450 2C19 (Homo sapiens) (UniProt P33261). Briefly: NVS_ADME_hCYP2C19: NovaScreen (NVS) CYP450-related Enzyme Activity (ADME) Assay for human CYP2C19 (AID 2283113).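 Further: potency for inhibition seen as loss of fluorescent signal.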 An outline of the steps:
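Chemicals first screened in duplicate at 10 uM against recombinant human enzyme produced in insect cells; confirmed actives then run as concentration series. Fluorogenic substrate turnover read by fluorescence after 1 h, normalised to acetonitrile.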

Assay [3] has as its target rat CYP2A1, Cyp2a1 (gene 24894) (UniProt P11711). Briefly: NVS_ADME_rCYP2A1: NovaScreen (NVS) CYP450-related Enzyme Activity (ADME) Assay for rat CYP2A1 (AID 2283114; active means hit-call score of the fitted dose curve at least 0.9, where 1 is the maximum; inactive means score below 0.9). An outline of the steps: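 Recombinant rat CYP2A1, cell-free, fluorogenic substrate turnover read by fluorescence intensity 0.75 h after dosing. Primary screen at 10 uM in duplicate; actives rerun as concentration-response up to 20 uM; loss of signal versus acetonitrile control.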

Assay [4] has as its target rat CYP2A2, Cyp2a2 (gene 24895) (UniProt P15149). Briefly: NVS_ADME_rCYP2A2: NovaScreen (NVS) CYP450-related Enzyme Activity (ADME) Assay for rat CYP2A2 (AID 2283116). The method, then: (§1) NVS_ADME_rCYP2A2 is a biochemical, single-readout assay that uses extracted gene-proteins in a cell-free assay. Measurements were taken 0.2 hour after chemical dosing in a 96-well plate.NVS_ADME_rCYP2A2 is one of one assay component(s) measured or calculated from the NVS_ADME_rCYP2A2 assay. It is designed to make measurements of enzyme activity, a form of enzyme reporter, as detected with fluorescence intensity signals by Fluorescence technology.Data from the assay component NVS_ADME_rCYP2A2 was analyzed into 1 assay endpoint. This assay endpoint, NVS_ADME_rCYP2A2, was analyzed in the positive analysis fitting direction relative to Acetonitrile as the negative control and baseline of activity. Using a type of enzyme reporter, loss-of-signal activity can be used to understand changes in the enzymatic activity as they relate to the gene Cyp2a2. Furthermore, this assay endpoint can be referred to as a primary readout, because this assay has produced multiple assay endpoints where this one serves a enzymatic activity function. To generalize the intended target to other relatable targets, this assay endpoint is annotated to the cyp intended target family, where the subfamily is xenobiotic metabolism. […]

Assay [5] addresses rat CYP2C13, Cyp2c13 (gene 171521) (UniProt P20814). Briefly: NVS_ADME_rCYP2C13: NovaScreen (NVS) CYP450-related Enzyme Activity (ADME) Assay for rat CYP2C13 (AID 2283121). How it is done: as §1, with “NVS_ADME_rCYP2C13” for “NVS_ADME_rCYP2A2”, “0.75” for “0.2”, “plate.NVS_ADME_rCYP2C13” for “plate.NVS_ADME_rCYP2A2”, “NVS_ADME_rCYP2C13,” for “NVS_ADME_rCYP2A2,”, “Cyp2c13.” for “Cyp2a2.”

Assay [6] deals with rat CYP3A1, gene 25642. Briefly: NVS_ADME_rCYP3A1: NovaScreen (NVS) CYP450-related Enzyme Activity (ADME) Assay for rat CYP3A1 (AID 2283126). The method, boiled down:
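Cell-free recombinant CYP assay with fluorescent substrate, read 0.5 h after dosing. Screened at 10 uM in duplicate, hits at up to 20 uM in concentration-response; loss of signal versus acetonitrile baseline.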

Assay [7] has as its target rat CYP3A2, Cyp3a2 (gene 266682) (UniProt P05183). Briefly: NVS_ADME_rCYP3A2: NovaScreen (NVS) CYP450-related Enzyme Activity (ADME) Assay for rat CYP3A2 (AID 2283128). How it is done: as §1, with “NVS_ADME_rCYP3A2” for “NVS_ADME_rCYP2A2”, “0.5” for “0.2”, “plate.NVS_ADME_rCYP3A2” for “plate.NVS_ADME_rCYP2A2”, “NVS_ADME_rCYP3A2,” for “NVS_ADME_rCYP2A2,”, “Cyp3a2.” for “Cyp2a2.”

Assay [8] addresses human CYP2C9, CYP2C9 (gene 1559) (UniProt P11712). Briefly: NVS_ADME_hCYP2C9: NovaScreen (NVS) CYP450-related Enzyme Activity (ADME) Assay for human CYP2C9 (AID 2283108). An outline of the steps:
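Cell-free assay of recombinant human CYP2C9 produced in Sf9 cells, with enzyme activity read by fluorescence intensity 0.75 h after compound addition. Loss of signal versus an acetonitrile negative control indicates inhibition. Primary screen used 10 uM in duplicate; actives were retested in concentration series.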

For assay [9], the target named is rat CYP2C11, Cyp2c11 (gene 29277) (UniProt P08683). Briefly: NVS_ADME_rCYP2C11: NovaScreen (NVS) CYP450-related Enzyme Activity (ADME) Assay for rat CYP2C11 (AID 2283118). The method, boiled down: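 Cell-free recombinant rat enzyme with fluorescent substrate; readout 0.33 h after dosing, loss of signal versus acetonitrile control. Initial duplicate single-point at 10 uM; actives rerun in concentration series.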

The subject of assay [10] is rat CYP2C6, gene 293989. Briefly: NVS_ADME_rCYP2C6: NovaScreen (NVS) CYP450-related Enzyme Activity (ADME) Assay for rat CYP2C6 (AID 2283120). The method, boiled down: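 Cell-free recombinant rat CYP2C6 with fluorogenic substrate, read by fluorescence 1 h after dosing; acetonitrile as negative control. Primary screen at 10 uM in duplicate, actives then in concentration-response up to 20 uM.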

Sequence of human CYP2C9, CYP2C9 (gene 1559) (P11712 whole entry, looked up): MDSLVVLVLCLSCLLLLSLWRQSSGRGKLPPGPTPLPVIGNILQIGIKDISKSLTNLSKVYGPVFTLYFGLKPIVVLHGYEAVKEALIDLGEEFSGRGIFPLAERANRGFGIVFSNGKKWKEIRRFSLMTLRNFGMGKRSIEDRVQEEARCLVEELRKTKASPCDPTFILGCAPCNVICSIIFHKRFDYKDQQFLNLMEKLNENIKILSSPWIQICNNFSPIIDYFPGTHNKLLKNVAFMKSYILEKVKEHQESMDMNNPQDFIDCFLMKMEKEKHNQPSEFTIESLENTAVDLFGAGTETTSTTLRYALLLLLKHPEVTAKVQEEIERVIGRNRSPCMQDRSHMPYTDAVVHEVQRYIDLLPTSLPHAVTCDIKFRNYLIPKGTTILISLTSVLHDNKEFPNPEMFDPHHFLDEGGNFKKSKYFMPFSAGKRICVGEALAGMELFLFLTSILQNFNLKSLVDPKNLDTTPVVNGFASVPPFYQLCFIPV
Sequence of rat CYP2A2, Cyp2a2 (gene 24895) (P15149 whole entry, looked up): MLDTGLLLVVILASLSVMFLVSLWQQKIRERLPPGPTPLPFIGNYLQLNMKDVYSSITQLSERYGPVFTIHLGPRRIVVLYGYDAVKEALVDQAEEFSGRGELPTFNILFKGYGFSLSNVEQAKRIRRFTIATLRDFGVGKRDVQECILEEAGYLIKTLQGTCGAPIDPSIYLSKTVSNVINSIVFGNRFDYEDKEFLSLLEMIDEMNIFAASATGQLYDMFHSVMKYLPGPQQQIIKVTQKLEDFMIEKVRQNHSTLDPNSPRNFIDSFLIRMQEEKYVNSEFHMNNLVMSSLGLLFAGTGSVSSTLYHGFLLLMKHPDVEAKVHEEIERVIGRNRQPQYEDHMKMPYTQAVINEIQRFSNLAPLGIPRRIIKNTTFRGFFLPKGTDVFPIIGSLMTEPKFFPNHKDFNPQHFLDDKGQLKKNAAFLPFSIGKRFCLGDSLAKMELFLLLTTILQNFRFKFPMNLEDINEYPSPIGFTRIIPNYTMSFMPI
Sequence of Cytochrome P450 3A4 (Homo sapiens) (P08684 whole entry, looked up): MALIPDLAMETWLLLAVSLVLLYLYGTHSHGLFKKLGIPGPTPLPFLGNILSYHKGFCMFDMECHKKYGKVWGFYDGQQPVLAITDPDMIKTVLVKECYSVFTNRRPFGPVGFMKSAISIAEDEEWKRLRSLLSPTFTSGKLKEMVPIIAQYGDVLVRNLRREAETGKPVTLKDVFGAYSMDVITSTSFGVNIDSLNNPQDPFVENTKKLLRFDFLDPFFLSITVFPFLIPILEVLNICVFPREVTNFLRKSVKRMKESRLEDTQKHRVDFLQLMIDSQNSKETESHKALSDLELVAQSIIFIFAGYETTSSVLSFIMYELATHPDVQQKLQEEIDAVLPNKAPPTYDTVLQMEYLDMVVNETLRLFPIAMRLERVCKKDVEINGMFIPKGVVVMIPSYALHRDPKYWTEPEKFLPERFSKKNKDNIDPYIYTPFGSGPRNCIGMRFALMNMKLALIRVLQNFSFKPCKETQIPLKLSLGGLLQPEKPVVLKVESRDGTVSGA
Sequence of rat CYP2C13, Cyp2c13 (gene 171521) (P20814 whole entry, looked up): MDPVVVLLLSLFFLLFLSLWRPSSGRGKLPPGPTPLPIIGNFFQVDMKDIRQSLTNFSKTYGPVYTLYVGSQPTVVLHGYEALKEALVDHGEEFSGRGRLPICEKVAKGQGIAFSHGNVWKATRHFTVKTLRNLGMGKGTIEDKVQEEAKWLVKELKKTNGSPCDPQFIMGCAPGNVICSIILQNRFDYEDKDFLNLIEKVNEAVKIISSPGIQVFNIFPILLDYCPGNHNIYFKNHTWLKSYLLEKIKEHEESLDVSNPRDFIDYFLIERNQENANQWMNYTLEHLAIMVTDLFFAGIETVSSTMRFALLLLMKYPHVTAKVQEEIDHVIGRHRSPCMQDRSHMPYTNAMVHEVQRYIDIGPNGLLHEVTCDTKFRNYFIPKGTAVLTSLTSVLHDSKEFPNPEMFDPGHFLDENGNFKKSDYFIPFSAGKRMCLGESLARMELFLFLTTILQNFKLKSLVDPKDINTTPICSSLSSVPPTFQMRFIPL
Sequence of rat CYP3A2, Cyp3a2 (gene 266682) (P05183 whole entry, looked up): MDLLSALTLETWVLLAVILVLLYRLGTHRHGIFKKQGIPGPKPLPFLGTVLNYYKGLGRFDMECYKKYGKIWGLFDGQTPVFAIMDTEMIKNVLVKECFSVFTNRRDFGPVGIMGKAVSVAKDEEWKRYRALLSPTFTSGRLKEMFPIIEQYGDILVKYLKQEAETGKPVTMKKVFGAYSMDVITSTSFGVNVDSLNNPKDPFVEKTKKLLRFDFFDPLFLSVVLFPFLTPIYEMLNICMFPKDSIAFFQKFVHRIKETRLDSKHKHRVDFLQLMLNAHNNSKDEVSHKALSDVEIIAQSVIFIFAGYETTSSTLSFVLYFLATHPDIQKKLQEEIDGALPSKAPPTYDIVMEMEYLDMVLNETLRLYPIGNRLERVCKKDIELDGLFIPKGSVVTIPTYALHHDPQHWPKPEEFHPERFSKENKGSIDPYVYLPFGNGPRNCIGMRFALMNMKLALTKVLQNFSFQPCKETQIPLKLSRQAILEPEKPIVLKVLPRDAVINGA
Sequence of rat CYP2C11, Cyp2c11 (gene 29277) (P08683 whole entry, looked up): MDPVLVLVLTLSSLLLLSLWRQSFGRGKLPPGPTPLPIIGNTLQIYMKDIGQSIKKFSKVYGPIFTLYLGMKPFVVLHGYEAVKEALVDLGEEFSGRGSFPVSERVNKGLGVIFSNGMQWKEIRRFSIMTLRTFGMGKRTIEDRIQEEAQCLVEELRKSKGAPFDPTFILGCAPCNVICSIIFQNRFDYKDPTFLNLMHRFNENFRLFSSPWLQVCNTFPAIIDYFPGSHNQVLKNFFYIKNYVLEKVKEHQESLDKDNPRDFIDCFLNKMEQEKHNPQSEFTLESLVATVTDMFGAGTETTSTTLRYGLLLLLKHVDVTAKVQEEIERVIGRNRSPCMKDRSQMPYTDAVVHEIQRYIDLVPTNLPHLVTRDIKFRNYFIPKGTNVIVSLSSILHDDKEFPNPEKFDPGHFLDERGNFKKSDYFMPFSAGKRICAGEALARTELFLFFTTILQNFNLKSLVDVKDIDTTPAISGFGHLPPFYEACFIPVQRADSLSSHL
Sequence of rat CYP2A1, Cyp2a1 (gene 24894) (P11711 whole entry, looked up): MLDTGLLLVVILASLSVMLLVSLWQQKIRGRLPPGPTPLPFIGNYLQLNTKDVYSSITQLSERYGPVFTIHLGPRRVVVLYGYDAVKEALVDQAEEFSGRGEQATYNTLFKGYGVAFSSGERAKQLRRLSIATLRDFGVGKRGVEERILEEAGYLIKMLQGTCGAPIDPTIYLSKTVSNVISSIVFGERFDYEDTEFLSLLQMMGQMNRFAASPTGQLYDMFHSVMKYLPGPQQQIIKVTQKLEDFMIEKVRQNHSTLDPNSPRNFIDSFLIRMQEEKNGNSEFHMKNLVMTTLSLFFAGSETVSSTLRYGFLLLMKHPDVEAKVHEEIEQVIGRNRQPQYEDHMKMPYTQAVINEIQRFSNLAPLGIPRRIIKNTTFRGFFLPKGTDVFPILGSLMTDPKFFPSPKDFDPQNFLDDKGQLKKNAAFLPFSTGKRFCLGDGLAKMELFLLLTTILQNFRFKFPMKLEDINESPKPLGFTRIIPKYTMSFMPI

`O=S1(=O)CC(Cl)(Cl)C(Cl)(Cl)C1`: in [1], the AC50 was 431 nM (active).

For `C[C@]12CC[C@@H]3c4ccc(O)cc4CC[C@H]3[C@@H]1CC[C@@H]2O`, the concentration at half-maximal activity (AC50) was 813 nM (active) and 2.14 µM (active) in assay [2]; 6.22 µM (active) in assay [4]; 492 nM (active) and 892 nM (active) and 748 nM (active) in [5]; 1.48 µM (active) in [7]. Moreover, the compound was called inactive in assay [3] and in assay [6].

As to `C=CC(=O)OCC(CO)(COC(=O)C=C)COC(=O)C=C`, the AC50 in assay [2] was 1.76 µM (active).

For `O=C(c1ccc(OCCN2CCCCC2)cc1)c1c(-c2ccc(O)cc2)sc2cc(O)ccc12`, in assay [1], the compound was called inactive.

Turning to `CC/C(=C(\c1ccccc1)c1ccc(OCCN(C)C)cc1)c1ccccc1`, the call in assay [1] was inactive.

Turning to `O=[N+]([O-])c1cc(N(CCO)CCO)ccc1NCCO`, in [8], the AC50 was 2.42 µM (active).

As to `CC(=O)OC(C)(C)C1CC=C(C)CC1` (centres undefined), in [2], the AC50 is 3.56 µM (active).

`C#C[C@]1(O)CC[C@H]2[C@@H]3CCc4cc(O)ccc4[C@H]3CC[C@@]21C`: the AC50 in [8] is 6.68 µM (active) and 7.82 µM (active) and 6.49 µM (active); in assay [2], 1.02 µM (active) and 2.09 µM (active) and 1.18 µM (active); in assay [4], 785 nM (active) and 1.44 µM (active) and 680 nM (active); in assay [9] it was 2.5 µM (active) and 2.81 µM (active) and 1.76 µM (active); in assay [10], 1.43 µM (active) and 2.55 µM (active) and 1.67 µM (active); in assay [6] it was 2.51 µM (active) and 3.73 µM (active) and 1.4 µM (active). For the same compound, the AC50 in assay [7] was 1.2 µM (active) and 2.59 µM (active) and 1.12 µM (active).
